Source: PubChem BioAssay AID1460 (National Center for Advancing Translational Sciences (NCATS), 2008)
The whole screen tested about 270,000 compounds, of which about 5,800 (2.1%) were called active. Another 16% or so got no clear call; they are omitted. The list comes from a sample in which actives are over-represented; it also holds similar structures and randomly drawn compounds. Unmarked numbers belong to inactive results. Calls follow the shape of the dose curve; as a rule, active = well fitted inhibition curve with a large enough effect; inconclusive = small, poorly fitted or top-dose-only effect; inactive = flat fitted curve, though single readings scatter.

target: Microtubule-associated protein tau (Homo sapiens) (UniProt P10636); experiment: qHTS for Inhibitors of Tau Fibril Formation, Thioflavin T Binding; conditions: recombinant tau K18 P301L (four-repeat tau fragment), heparin-induced fibrillization, ThT fluorescence; series mostly up to 57.4 µM; activity, negative = inhibition: at the top concentration; also: nearly all actives have a fitted effect of over 55% in size
In short: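 Tau K18 P301L fragment (15 uM unlabeled plus 0.24 uM Alexa 594-labeled) in 100 mM sodium acetate pH 7 with compound, fibrillization induced by 20 uM heparin for 6 hr at 37 C. Thioflavin T (30 uM) added, fluorescence read after 1 hr (ex 450, em 510 nm).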
% is scaled to controls: 0 for no effect and ±100 for the full control effect; potency is read from the fitted curve at half-maximal effect.

Microtubule-associated protein tau (Homo sapiens), sequence (P10636 561-689 P618L limits assumed): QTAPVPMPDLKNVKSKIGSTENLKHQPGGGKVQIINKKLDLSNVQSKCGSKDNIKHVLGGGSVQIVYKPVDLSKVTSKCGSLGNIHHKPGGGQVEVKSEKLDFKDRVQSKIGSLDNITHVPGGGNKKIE

Row | Structure (SMILES) | activity, negative = inhibition | Potency
1 | COCCNC(=S)Nc1cc(S(=O)(=O)N2CCOCC2)ccc1N1CCCCC1 | – | 35.5 µM (active)
2 | Cc1ccc(N=Nc2c(C)[nH]n(-c3ccccc3)c2=O)cc1 | 0.0892% | –
3 | O=C(NC1CC(=O)N(c2ccccc2)C1)c1ccco1 (stereo unspecified) | 4.55% | –
4 | CCN1CCN(c2ccc([N+](=O)[O-])cc2C(=O)c2ccc(Cl)cc2)CC1 | -12.9% | –
5 | CC1CN(C(=O)N2CCC(C(=O)NCc3ccco3)CC2)c2cc(Cl)ccc2O1 (stereo unspecified) | – | 31.6 µM (active)
6 | Cc1ccc(S(=O)(=O)c2cn(Cc3ccccc3)c3cc(N4CCCC4)c(F)cc3c2=O)c(C)c1 | 9.83% | –
7 | COC(=O)CC1Oc2ccccc2-n2cc(-c3ccccc3)nc21 (stereo unspecified) | -13.4% | –
8 | O=c1[nH]n2c(=O)c3c([nH]c2c1N=Nc1ccccc1)CCC3 | – | 3.16 µM (active)
9 | COc1ccc(NC(=O)CSc2nccn2C2CCCC2)cc1OC | -1.2% | –
10 | CCc1ccc(/C=C2\SC(N3CCOCC3)=NC2=O)cc1 | -5.76% | –
11 | COc1ccc(/C=C2\SC(=S)N(CC(=O)NNC(=O)c3ccncc3)C2=O)cc1 | -17.1% | –
12 | O=C(CSc1nc2c(c(=O)[nH]1)CN(Cc1ccc(F)cc1)CC2)Nc1ccccc1Cl | -3.93% | –
13 | Cc1ccc(-c2ccc(/C=C(\C#N)C(N)=S)o2)c([N+](=O)[O-])c1 | – | 3.98 µM (active)
14 | Cc1cccc(N=C2NN=C(c3c[nH]c4ccccc34)CS2)c1 | – | 2.82 µM (active)
15 | Cc1ccc(Cl)cc1NC(=O)Cc1ccc(-n2c(C)nc3cccnc32)cc1 | -0.615% | –
16 | CCn1cc2nc(SCc3ccccc3Cl)n(CCc3ccccc3)c(=O)c2n1 | -12.5% | –
17 | CCOC(=O)c1c(NC(=O)c2cccs2)sc(C)c1C | 4.08% | –
18 | O=C(NC(Nc1nc2ccc([N+](=O)[O-])cc2s1)(C(F)(F)F)C(F)(F)F)c1ccccc1 | -14.9% | –
19 | Cc1cc(C(=O)N/N=C/c2ccc(O)c([N+](=O)[O-])c2)c(C)n1-c1ccc(F)cc1 | – | 14.1 µM (active)
20 | CCOC(=O)Cc1csc(NC(=O)CSc2ccc(Br)cc2)n1 | 5.76% | –
21 | CCC1=C/C(=C\c2ccc3c(c2)OCO3)C(=O)S1 | – | 15.8 µM (active)

Row | Structure (SMILES) | activity, negative = inhibition | Potency
22 | CCSC1=C(C#N)C(=O)n2c1cc1c2CCCC1 | – | 25.1 µM (active)
23 | O=[N+]([O-])c1cc(-c2nc(-c3ccccc3)no2)ccc1NCc1ccco1 | -16.3% | –
24 | O=C(Nc1nc(-c2ccc(-c3ccccc3)cc2)cs1)c1cnccn1 | -14.1% | –
25 | COc1ccc(/C=N/N=C2/C(=O)Nc3ccccc32)cc1O | – | 10 µM (active)
26 | COc1cccc(-c2cc(C(=O)Nc3ccc(C)cc3)[nH]n2)c1 | 16.5% | –
27 | Cc1ccc(C(=O)N2CCc3cc(CNC(=O)c4ccc(Br)cc4)ccc32)cc1 | -15.5% | –
28 | Cc1ccc(-c2ccc(/C=N/NC(=O)CN3CCOCC3)o2)cc1[N+](=O)[O-] | – | 15.8 µM (active)
29 | Cc1cccc(-n2c(=O)c3c(c4cc(C)ccc4n3C)n(CC(=O)Nc3ccccc3Cl)c2=O)c1 | 7.44% | –
30 | COc1ccc(Br)cc1/C=N/n1c(C)nnc1C | -2.94% | –
31 | Cc1ccc(-n2ncc3c(N4CCC(C(N)=O)CC4)ncnc32)cc1 | -3.43% | –
32 | CCOC(=O)c1ccc(N2C(=O)c3n[nH]c(-c4ccco4)c3C2c2ccc(O)cc2)cc1 (stereo unspecified) | -15.9% | –
33 | Cc1cccc(S(=O)(=O)c2cn(Cc3ccccc3)c3cc(N4CCOCC4)c(F)cc3c2=O)c1 | -7.93% | –
34 | O=C(c1ccccc1)c1ccc(OCC(O)CN2CCCC2)cc1 (stereo unspecified) | -0.223% | –
35 | Cc1cccc(C(=O)NNC(=O)c2cccc([N+](=O)[O-])c2)c1 | -1.12% | –
36 | CCc1ccccc1NC(=O)c1sc2nc3c(cc2c1N)CN(Cc1ccccc1)CC3 | -9.56% | –
37 | CN(C)S(=O)(=O)c1cccc(C(=O)Nc2cccnc2)c1 | 9.97% | –
38 | CC(=O)c1cc(C#N)c(SCC(=O)Nc2nccs2)nc1C | – | 7.08 µM (active)
39 | COc1ccc(S(=O)(=O)N2CCOCC2)cc1C(=O)Nc1nc2ccccc2s1 | -1.15% | –
40 | Cc1ccc(Cl)cc1N1CCN(C(=O)c2cccn3c(=O)c4cc(Cl)ccc4nc23)CC1 | 1.52% | –
41 | OCC(CO)(CO)NCc1ccc(-c2ccccc2)cc1 | -2.17% | –
42 | Cc1cc(OCC(=O)Nc2ncn[nH]2)c(C)c(C)c1Br | 1.95% | –

Row | Structure (SMILES) | activity, negative = inhibition | Potency
43 | CC(C)(C)c1ccc(S(=O)(=O)Nc2ccc(O)c(Sc3nc4ccccc4s3)c2)cc1 | -17.4% | –
44 | CCOCCCNC(=O)c1cc2c(=O)n3ccccc3nc2s1 | -11.4% | –
45 | COc1ccc(NC(=O)CSc2nccn2Cc2ccc3c(c2)OCO3)cc1 | -11.5% | –
46 | CCc1cccc(NC(=O)Cn2nc(CC)n3c(cc4cc(C)ccc43)c2=O)c1 | 6.72% | –
47 | Cc1ccc(S(=O)(=O)n2nc(C)c(S(=O)(=O)N3CCCCCC3)c2C)cc1 | 5.02% | –
48 | CCOC(=O)c1c(NC(=O)c2ccc(S(=O)(=O)N3CCCC(C)C3)cc2)sc2c1CCN(C(C)C)C2 (stereo unspecified) | -15.9% | –
49 | O=C(CSc1nc2ccc([N+](=O)[O-])cc2[nH]1)c1ccc(Cl)cc1 | -14.3% | –
50 | CCN1C(=O)/C(=C\N2CCN(c3ccccc3)CC2)SC1=S | -10.5% | –
51 | COc1ccc(NC(=O)Nc2cccc(-c3noc(C)n3)c2)cc1 | -6.06% | –
52 | CN(C)c1ccnc2sc(C(=O)c3ccccc3)c(N)c12 | -18.6% | –
53 | S=C(NCCc1ccccc1)N1CCCCC1 | -8.68% | –
54 | COc1ccc(C/C(C)=N/NC(=O)c2cc(C)oc2C)cc1 | -14.5% | –
55 | Cc1cccn2c(=O)c(C(=O)NC(C)c3ccccc3)cnc12 (stereo unspecified) | 5.77% | –
56 | COc1ccc(-c2csc(Nc3ccc(O)cc3)n2)cc1 | – | 7.94 µM (active)
57 | Cc1ccccc1OCCOc1ccc([N+](=O)[O-])cc1/C=N/n1cnnc1 | -19.7% | –
58 | COC(=O)c1cc(NC(=O)c2sc3ccccc3c2Cl)cc(C(=O)OC)c1 | -2.46% | –
59 | COc1ccc(N(C(=O)c2cccnc2)S(=O)(=O)c2ccc3c(c2)n(C)c(=O)n3C)cc1 | -3.49% | –
60 | O=C(CSc1nc2ccccc2s1)Nc1ccc(C(=O)O)cc1 | -2.11% | –
61 | C=Cc1ccc(Cn2c(C(=O)O)c(CNC3CCCC3)c3ccc(C)cc32)cc1 | -6.7% | –
